TDP1 cell noCPT – qHTS for Inhibitors of human tyrosyl-DNA phosphodiesterase 1 (TDP1): qHTS in cells in absence of CPT. DT40 Tdp1-/- hTDP1 cells, no CPT, ATP luminescence, 48 h. Potency, µM (series often up to 46.2 µM), inactives show at the top dose activity change, negative = growth inhibition, hits mostly inhibitors. actives 15% (n = 420,000); further: nearly all actives have a fitted effect of over 55% in size
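DT40 Tdp1-/-;hTDP1 cells, no CPT (DMSO vehicle only), 400 cells/well; compounds pin-transferred; ≥48 hr, 37 °C; CellTiter-Glo 30 min RT dark, luminescence read.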
KB-3-1 cytotox – KB-3-1 parental cell cytotoxicity; actives 1.4% (n = 400,000); KB-3-1 viability, CellTiter-Glo ATP luminescence, 72 h; AID 1347075; Potency, µM (series often up to 46.1 µM), actives largely listed as cytotoxic; further: nearly all actives have a fitted effect of over 60% in size
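Cytotoxicity measured as CellTiter-Glo luminescence after 72 h at 37 C. Compound titrations were pinned onto drug-naive KB-3-1 parental adenocarcinoma cells grown in DMEM with 10% FBS, and normalized data fitted to concentration-response curves.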
TDP1 cell CPT – growth inhibition of DT40 Tdp1-/-;hTDP1 cells with camptothecin (screen for TDP1 inhibitors) | chicken DT40 Tdp1-/-;hTDP1 cells + 20 nM CPT, ATP luminescence, 48 h | Potency, µM (series often up to 46.2 µM), inactives show at the top dose activity change, negative = growth inhibition, actives largely listed as inhibitors | actives 12% (n = 420,000) | AID 686979; further: nearly all actives have a fitted effect of over 55% in size
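Chicken DT40 Tdp1-/- cells stably complemented with human TDP1 were seeded at 400 cells/well in medium containing 20 nM camptothecin, exposed to pin-transferred compounds, and grown at 37 °C for at least 48 hr. Viability was read as ATP luminescence.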
HT1080NT lethal – kills 2HG-producing HT-1080-NT fibrosarcoma cells | actives 1.6% (n = 360,000) | Potency, µM (doses to about 46.1 µM), for inactives: at the top dose activity, negative = less viability, usual class: cytotoxic | HT-1080-NT fibrosarcoma viability, CellTiter-Glo ATP luminescence, 48 h;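 further: NT is the 2HG producing partner of a matched IDH1 knockdown line; 0% = DMSO-treated cells and -100% = media-only wells without cells; nearly all actives have a fitted effect of over 55% in size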
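750 cells/well, RPMI + 5% FBS; 2 h settle, compound pin-transfer, 48 h at 37 degrees C. CellTiter-Glo 10 min RT, luminescence. Normalized to DMSO and media-only wells.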
HT1080 IDH1KD tx – HT-1080 IDH1 knockdown cell toxicity (counter line) | Potency, µM (doses to about 46.1 µM), for inactives: top-dose activity, negative = toxicity, actives largely listed as cytotoxic | AID 686971 | HT-1080 IDH1 knockdown viability, ATP luminescence, 48 h | actives 2% (n = 360,000);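 further: 0% = DMSO wells and -100% = cell-free medium wells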
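After a 2 h attachment period, IDH1KD HT-1080 cells took pin-transferred compound for 48 h at 37 °C; ATP-based luminescence after 10 min room-temperature reagent incubation reported viability.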
KB-V1 MDR tox – KB-V1 MDR subline cytotoxicity. Potency, µM (titrated, usually from 46.1 µM), hits mostly cytotoxic. KB-V1 MDR cells viability, CellTiter-Glo, 72 h. actives 3.4% (n = 400,000); further: nearly all actives have a fitted effect of over 60% in size
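Drug-selected KB-V1 cells, grown in DMEM lacking phenol red with 10% FBS, receive compound titrations; after three days at 37 degrees C, surviving cell ATP is quantified by CellTiter-Glo luminescence and responses normalized and curve-fitted.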
The depositor's hits bear a star. Compounds with a hit are over-represented: about 19% of the library has one in this group of screens. The call rests on the fitted dose curve; in most records, active means well fitted curve in the direction sought with a large enough effect; inconclusive means small, poorly fitted or top-dose-only effect, or another doubt; inactive means no such curve, though single readings can be large; an effect the other way counts as inactive or inconclusive. Unless noted, on the % scale 0 is the no-effect control and ±100 the full control effect; potency means the concentration at half of the fitted maximal effect.

What do the screens show for `CCOC(=O)OCC/C(SC(=O)OCC)=C(\C)N(C=O)Cc1cnc(C)nc1N`?
TDP1 cell noCPT: -1%; TDP1 cell CPT: 3%

What do the screens show for `CCCC(=O)Nc1cc(C(=O)O)ccc1S(=O)(=O)c1ccc(C)cc1`?
TDP1 cell noCPT: 5%; KB-3-1 cytotox: inactive; TDP1 cell CPT: 5%; HT1080NT lethal: 2%; HT1080 IDH1KD tx: 0%; KB-V1 MDR tox: inactive

Results for Cc1nc2ccc(NC(=O)c3ccccc3)cc2s1 ?
TDP1 cell noCPT: 16%; KB-3-1 cytotox: inactive; TDP1 cell CPT: inconclusive; HT1080NT lethal: 1%; HT1080 IDH1KD tx: -1%; KB-V1 MDR tox: inactive

How did COc1ccc(-c2cc3c(=O)n(CC(=O)NCCCN4CCN(Cc5ccccc5)CC4)ncn3n2)cc1 do in these assays?
TDP1 cell noCPT: 5.2µM*; KB-3-1 cytotox: inactive; TDP1 cell CPT: 9.2µM*; HT1080NT lethal: 1%; HT1080 IDH1KD tx: 0%; KB-V1 MDR tox: inactive

What do the screens show for `O=C(NNC(=O)c1cc(Br)c(Br)s1)c1ccncc1`?
TDP1 cell noCPT: -4%; KB-3-1 cytotox: inactive; TDP1 cell CPT: -3%; HT1080NT lethal: -9%; HT1080 IDH1KD tx: 3%; KB-V1 MDR tox: inactive

How did Cc1cc(C)c(NC(=O)CCCn2c(C)c3cnn(-c4ccccc4)c(=O)c3c2C)c(C)c1 do in these assays?
TDP1 cell noCPT: 23µM*; KB-3-1 cytotox: inactive; TDP1 cell CPT: inconclusive; KB-V1 MDR tox: inactive

What do the screens show for `C=CCn1c(C)nnc1SCC(=O)N1c2ccccc2NC(=O)C1(C)C`?
TDP1 cell noCPT: inconclusive; KB-3-1 cytotox: inactive; TDP1 cell CPT: 9%; HT1080NT lethal: 5%; HT1080 IDH1KD tx: 0%; KB-V1 MDR tox: inactive

Results for C=C(C)Cn1c(CCn2c3ccccc3c3ccccc32)n[nH]c1=S ?
TDP1 cell noCPT: 5.8µM*; KB-3-1 cytotox: inactive; TDP1 cell CPT: 9.2µM*; HT1080NT lethal: -2%; HT1080 IDH1KD tx: -24%; KB-V1 MDR tox: inactive

Results for COc1ccc(-c2cc3c(=O)n(CC(=O)NCCCN4CCC(Cc5ccccc5)CC4)ncn3n2)cc1 ?
TDP1 cell noCPT: inconclusive; KB-3-1 cytotox: 21µM*; TDP1 cell CPT: inconclusive; HT1080NT lethal: inconclusive; HT1080 IDH1KD tx: inconclusive; KB-V1 MDR tox: inactive

Results for O=C(/C=C/c1ccc(F)cc1)c1cc(Br)ccc1O ?
TDP1 cell noCPT: -22%; KB-3-1 cytotox: inactive; TDP1 cell CPT: -4%; HT1080NT lethal: -4%; HT1080 IDH1KD tx: -1%; KB-V1 MDR tox: inactive

How did Fc1cccc(Cc2c(-c3cccc(Br)c3)nc3ccc(Br)cn23)c1 do in these assays?
TDP1 cell noCPT: inconclusive; KB-3-1 cytotox: inactive; TDP1 cell CPT: -29%; HT1080NT lethal: -26%; HT1080 IDH1KD tx: -22%; KB-V1 MDR tox: inactive

How did CN(C)CCNC(=O)c1cccc(-c2cccc3nncn23)c1 do in these assays?
TDP1 cell noCPT: -1%; KB-3-1 cytotox: inactive; TDP1 cell CPT: -20%; HT1080NT lethal: 0%; HT1080 IDH1KD tx: 22%; KB-V1 MDR tox: inactive

What do the screens show for `CCCCn1c(-c2ccco2)nc2ccccc2c1=O`?
TDP1 cell noCPT: 16µM*; KB-3-1 cytotox: inactive; TDP1 cell CPT: inconclusive; HT1080NT lethal: -5%; HT1080 IDH1KD tx: 0%; KB-V1 MDR tox: inactive
